According to PubChem BioAssay (NCI):
Compounds without any hit were thinned out: in the full panel of roughly 83,000, 20% have a hit.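 Growth was measured after 48 h exposure to one concentration of compound in 96-well plates. Values under 10 count as active.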 A number with no mark means an inactive call. Calls of active or inactive are those of the source.

How the values were obtained:
Test in all cases: NCI-60 one-dose screen, 48 h (100 = growth as untreated, 0 = no growth, -100 = all killed)
Conditions in all cases: 10 µM unless noted
DU-145 prostate = test system: DU-145 prostate
K-562 leukemia = test system: K-562 leukemia
MALME-3M melanoma = test system: MALME-3M melanoma
MDA-MB-231 breast = test system: MDA-MB-231 breast
RXF 393 renal = test system: RXF 393 renal
SF-268 CNS = test system: SF-268 CNS
SF-295 CNS = test system: SF-295 CNS
SF-539 CNS = test system: SF-539 CNS
UACC-257 melanoma = test system: UACC-257 melanoma
M14 melanoma = test system: M14 melanoma

| SMILES | growth (DU-145 prostate) | growth (K-562 leukemia) | growth (MALME-3M melanoma) | growth (MDA-MB-231 breast) | growth (RXF 393 renal) | growth (SF-268 CNS) | growth (SF-295 CNS) | growth (SF-539 CNS) | growth (UACC-257 melanoma) | growth (M14 melanoma) |
| --- | --- | --- | --- | --- | --- | --- | --- | --- | --- | --- |
| C=CCCCOC1[C@H](OCc2ccccc2)C(OCc2ccccc2)C(OC)O[C@@H]1CNC(=O)c1cccc(I)c1 (stereo not given in full) | 49.7% | 52% | 80.4% | 58% | 38.1% | 31.3% | 35% | 31.8% | 36.8% | 47.1% |
| CCCNC(=O)c1cn2ncnc(Nc3cc(C(=O)NC4CC4)ccc3C)c2c1C | 103% | 85% | 3.42% (active) | 79.2% | 40% | 88% | 79.5% | 77.3% | 65.6% | 92.4% |
| O=S1(=O)OC(c2ccc(O)c(Cl)c2)(c2ccc(O)c(Cl)c2)c2ccccc21 | 103% | 113% | 114% | 109% | 105% | 96.9% | 103% | 93.3% | 98.9% | 105% |
| COc1cc(F)c(F)c(Nc2ccc(I)cc2F)c1NS(=O)(=O)C1(C[C@H](O)CO)CC1 | 51.2% | 21.9% | 0.42% (active) | 23% | -2.17% (active) | 52.9% | 59.9% | 53.5% | -12.7% (active) | 7.68% (active) |
| COc1ccc(-c2ccc3c(N4CCOC[C@@H]4C)nc(N4CCOC[C@@H]4C)nc3n2)cc1CO | 11.6% | 12.8% | -8.07% (active) | 13% | -27.5% (active) | 14.9% | -35% (active) | -39.2% (active) | -24.8% (active) | 6.2% (active) |
| CN(c1ncccc1CNc1nc(Nc2ccc3c(c2)CC(=O)N3)ncc1C(F)(F)F)S(C)(=O)=O | 11.2% | 4.58% (active) | -14.4% (active) | 3.93% (active) | -43.3% (active) | 2.36% (active) | 11.8% | -36% (active) | -29.1% (active) | -23.9% (active) |
| O=c1[nH]ccc2c(S(=O)(=O)N3CCCNCC3)cccc12 | 62.2% | 104% | 82.2% | 87.3% | 57.8% | 54.3% | 74.5% | 76.5% | 99.1% | 88.3% |
| Cc1cc(O)cc(-c2c(-c3ccnc(-c4cccnc4)c3)cnn2C)c1 | 70.4% | 57.8% | 49.7% | 60.2% | 54.4% | 72.8% | 59.2% | 42.7% | 83.1% | 66% |
| CCCCCCCC12Cc3ccccc3C1=Nc1c(c3ccccc3n1C)C2=O (stereo not given) | 120% | 85.9% | 95.2% | 82.4% | 104% | 100% | 97.4% | 111% | 82.3% | 95.3% |
| COc1cc2nccc(Oc3ccc(NC(=O)C4(C(=O)Nc5ccc(F)cc5)CC4)cc3)c2cc1OC | 27.3% | 0.49% (active) | 0.11% (active) | 4.99% (active) | -25.5% (active) | 34% | -8.99% (active) | -10.2% (active) | -12.6% (active) | -11.6% (active) |
| Cn1c(=O)c(F)c(Nc2ccc(I)cc2F)c2c(=O)n(C[C@@H](O)CO)cnc21 | 52.1% | 28.5% | 0.26% (active) | 19% | -3.91% (active) | 59.5% | 77.5% | 52.3% | -21.4% (active) | 6.75% (active) |
| C[C@@H](Oc1cc(C(=O)Nc2ccc(C(=O)N3CCN(C)CC3)cc2)nnc1N)c1c(Cl)ccc(F)c1Cl | 84.7% | 28.7% | 65.2% | 62.2% | 62.6% | 70.3% | 13.9% | 64.9% | 60.9% | 76.9% |
| COc1cc(NCCCN)c2ncccc2c1 | 109% | 89.9% | 109% | 87.5% | 93.6% | 90.7% | 67.8% | 88.4% | 93.7% | 75.9% |
| Cc1ccccc1N1C(c2ccccc2)=NNC12C=CC(=O)C=C2Cl (stereo not given) | 110% | 96.4% | 98.6% | 111% | 132% | 99.1% | 108% | 93.4% | 81.1% | 105% |
| O=C(O)C1(Cc2cccc(Nc3nccs3)n2)CCC(Oc2cccc(Cl)c2F)CC1 (stereo not given) | 70.2% | 33.9% | 77.5% | 77.5% | 82.1% | 61.6% | 71.5% | 89.2% | 49.6% | 58% |
| Cc1ccc(N)cc1CN1C(=O)c2ccccc2C1=O | 105% | 105% | 101% | 106% | 102% | 121% | 118% | 107% | 100% | 96.9% |
| C/C(=C(/c1ccc(Cl)cc1)c1ccc(OCCN2CCCCC2)cc1)c1ccccc1 | 97.6% | 13.2% | 76.9% | 80.2% | 84.7% | 90.5% | 83.8% | 69.6% | 80.3% | 67.1% |
| COc1cc(Nc2ncc(F)c(Nc3ccc4c(n3)NC(=O)C(C)(C)O4)n2)cc(OC)c1OC | 48.8% | 66.5% | 88.7% | 41.7% | -40.3% (active) | 29.8% | 59.9% | -14.8% (active) | 57.1% | 57.5% |
| Cc1cc([C@@H](C)Nc2ccccc2C(=O)O)c2nc(N3CCOCC3)cc(=O)n2c1 | 57.2% | 66.9% | 40.7% | 60.3% | -21.1% (active) | 47.6% | 9.97% (active) | 19.7% | 32.8% | 45.9% |
| CC/C(=C(\c1ccc(OCCN2CCCCCCC2)cc1)c1ccc(OC(=O)C2CCCCC2)cc1)c1ccc(Cl)cc1 | 108% | 84.8% | 94.1% | 93.3% | 110% | 94.7% | 104% | 102% | 87.3% | 91.1% |
| CS(=O)(=O)CCNCc1ccc(-c2ccc3ncnc(Nc4ccc(OCc5cccc(F)c5)c(Cl)c4)c3c2)o1 | 12% | -22.7% (active) | -80.3% (active) | -62.8% (active) | -73.9% (active) | 8.76% (active) | -7.05% (active) | -91% (active) | -94.1% (active) | -64.5% (active) |
| Cc1cn(-c2cc(NC(=O)c3ccc(C)c(Nc4nccc(-c5cnccn5)n4)c3)cc(C(F)(F)F)c2)cn1 | 82.2% | 4.39% (active) | 16.6% | 55.4% | 129% | 65.1% | 93.9% | 98.2% | 38.4% | 18.7% |
| CC#CC(=O)N1CCC[C@H]1c1nc(-c2ccc(C(=O)Nc3ccccn3)cc2)c2c(N)nccn12 | 89.1% | 77.2% | 99% | 90.3% | 93.3% | 79.5% | 89.9% | 95.4% | 57.7% | 83.1% |
| COC(=O)[C@H](Cc1ccccc1)NC(=O)[C@@H](OC)[C@@H]1Cc2cc3cc(OC4CC(OC5CC(O)C(O)C(C)O5)C(O)C(C)O4)c(C)c(O)c3c(O)c2C(=O)[C@H]1OC1CC(OC2CC(OC3CC(C)(O)C(O)C(C)O3)C(O)C(C)O2)C(O)C(C)O1 (stereo not given in full) | 11.8% | 5.63% (active) | -54.8% (active) | -8.99% (active) | -75% (active) | -2% (active) | -9.46% (active) | -35.7% (active) | -16.2% (active) | -60.8% (active) |
| Cc1ccc(NC(=O)c2ccc(CN3CC[C@H](N(C)C)C3)c(C(F)(F)F)c2)cc1Nc1nccc(-c2cncnc2)n1 | 30.6% | -19.6% (active) | -79.2% (active) | -34.5% (active) | -20.2% (active) | 17.1% | -43.9% (active) | -89.6% (active) | -74.7% (active) | -61% (active) |
| COc1ccc(-c2cc3c(C)nc(N)nc3n(C3CCC(OCCO)CC3)c2=O)cn1 (stereo not given) | 7.64% (active) | 24% | -34% (active) | 5.08% (active) | -50.9% (active) | 4.36% (active) | -57.7% (active) | -62.4% (active) | -35.9% (active) | 0.206% (active) |
